{"source": "PubChem BioAssay (NCI)", "note": "This is part of a sample that, as a whole, favours compounds with a hit. Of some 83,000 tested, about 20% had one in any assay.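 A percent growth of 40 corresponds to 60% growth inhibition; 0 means no net growth; -100 means all cells died. Active threshold: below 10.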 A number with no mark means an inactive call. Activity calls are given as the source filed them.", "data": [{"tested_on": "HL-60(TB) leukemia", "experiment": "NCI-60 one-dose screen, 48 h (100 = growth as untreated, 0 = no growth, -100 = all killed)", "conditions": "10 µM unless noted", "values": [{"smiles": "C#CCNC(=O)CCC(=O)OC[C@]12CC[C@@H](C(=C)C)[C@@H]1C1CC[C@@H]3[C@@]4(C)CCCNC(C)(C)[C@@H]4CC[C@@]3(C)[C@]1(C)CC2", "note": "(some centres undefined)", "growth": "-39% (active)"}, {"smiles": "O=C(CNc1nc(-c2ccccc2)cs1)Nc1ccc(Cl)cc1", "growth": "-46.7% (active)"}, {"smiles": "N/C(=N\\N=C\\c1ccc([N+](=O)[O-])cc1)c1c(N)nc(=S)[nH]c1-c1ccc(Cl)cc1Cl", "growth": "103%"}, {"smiles": "O=C(COc1ccc2c(c1)CCCC(=O)N2)NCc1ccccc1", "growth": "70.4%"}]}]}
